Compound activity from PubChem.
PLK1 kinase inh: blocks human PLK1 kinase activity. recombinant PLK1 kinase, TR-FRET peptide phosphorylation. P53350. inhibition, % at 10 µM. 97,000 compounds, 0.53% hits;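 active = inhibition of 50% or more in the single-concentration screen; inactive = inhibition below 50%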;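 note: 0% = DMSO max control and 100% = H-89 dihydrochloride min control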
CYP2C19 activ: activators of human cytochrome P450 2C19. P33261. AID 1025. recombinant CYP2C19, luciferin-H EGE luminescence; active compounds read high; 0 = fully inhibited enzyme, 1 = untreated enzyme. 96,000 tested, under 10 active. activation factor at 5 µM;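 active = activation factor of at least 2 at 5 µM in the primary screen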;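 note: 0 = wells with 2.5 mM tranylcypromine and 1 = vehicle-only wells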
CYP2C9 activ: activators of human CYP2C9. P11712. recombinant CYP2C9, luciferin-H conversion, luminescence; active compounds read high; factor 1 = untreated enzyme, 0 = blocked. activation factor at 5 µM. 96,000 compounds, 1.4% hits. AID 1024;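 active = activation factor of 2 or more for CYP2C9 at a 5 µM dose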;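 note: 0 = sulfaphenazole-blocked wells and 1 = vehicle-only wells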
Target sequence (P11712 whole entry, looked up): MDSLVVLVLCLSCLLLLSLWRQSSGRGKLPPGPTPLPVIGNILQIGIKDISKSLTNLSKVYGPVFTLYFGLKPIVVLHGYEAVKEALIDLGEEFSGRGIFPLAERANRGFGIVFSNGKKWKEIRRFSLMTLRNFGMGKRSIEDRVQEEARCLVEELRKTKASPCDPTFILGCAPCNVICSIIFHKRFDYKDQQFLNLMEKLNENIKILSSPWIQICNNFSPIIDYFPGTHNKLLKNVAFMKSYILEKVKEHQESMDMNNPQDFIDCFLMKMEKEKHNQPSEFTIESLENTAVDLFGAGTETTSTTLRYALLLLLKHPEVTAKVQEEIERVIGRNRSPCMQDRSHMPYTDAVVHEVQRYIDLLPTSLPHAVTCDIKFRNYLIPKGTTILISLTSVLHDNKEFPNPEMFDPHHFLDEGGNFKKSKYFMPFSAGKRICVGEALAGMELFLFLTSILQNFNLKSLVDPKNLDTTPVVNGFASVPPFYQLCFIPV
PLK1 PBD inh: blocks phosphopeptide binding to human Plk1 polo box domain; 97,000 compounds, 0.13% hits; P53350; AID 693; Plk1 PBD phosphopeptide binding, fluorescence polarization; inhibition, %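 (tested at about 20 µM)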; in the data active = inhibition above about 34%, passing the limit was not always enough
CYP2C19 inh: inhibitors of human CYP2C19 | P33261 | CYP2C19 Supersomes, luciferin-H EGE luminescence, 30 min | inhibition, % at 5 µM | 96,000 compounds, 21% hits;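 active = CYP2C19 inhibition above a set limit at 5 µM in the primary screen, cut at about 50% in these data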;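 note: plate controls were negative control wells for no effect and 2.5 mM tranylcypromine positive control for full effect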
CYP2C9 inh: blocks human cytochrome P450 2C9 | P11712 | CYP2C9 Supersomes, luciferin-H conversion, luminescence | inhibition, % at 5 µM | 96,000 compounds, 20% hits | AID 777;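 active = blocking of liver enzyme CYP2C9 beyond about 50% at 5 µM, limit read from the data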
An asterisk follows results filed as active; nt = no result given. Sampled rows, rich in hits. Any-hit rate of the full collection: about 28%.

SMILES | PLK1 kinase inh | CYP2C19 activ | CYP2C9 activ | PLK1 PBD inh | CYP2C19 inh | CYP2C9 inh
COc1cc(CNn2nnnc2N)ccc1OCc1c(Cl)cccc1Cl | -8 | 0.4 | 0.8 | -17 | 62* | 19
Cc1ccc2c(c1)nnn2C1CCN(C(=O)NC23CC4CC(CC(C4)C2)C3)CC1 | -11 | 0.5 | 1 | 18 | 55* | 3
CCOc1ccc(C(CC(=O)O)NC(=O)c2ccco2)cc1 (configuration not stated) | -7 | nt | nt | -30 | nt | nt
Cc1cc(C)n(-c2nc3ccccc3c(=O)n2OCC(=O)Nc2c(C)cccc2C)n1 | -9 | 0.9 | 0.5 | -15 | 11 | 52*
COc1cc(SC)ccc1C(=O)Nc1ccccc1 | 0 | 1.4 | 1.3 | 7 | -37 | -25
O=S(=O)(NCC1CCCO1)c1ccc(S(=O)(=O)N(Cc2ccccc2F)C2CCCCC2)cc1 (configuration not stated) | -7 | nt | nt | -11 | nt | nt
CCn1c(COc2cccc(OC)c2)nnc1SCC(=O)Nc1cc(OC)ccc1OC | nt | 0.5 | 1.1 | nt | 47 | -13
CCN(CC)S(=O)(=O)c1ccc(NCc2ccccc2)nc1 | -12 | 0.4 | 0.2 | -15 | 64* | 77*
NCC12CC3CC(CC(O)(C3)C1)C2 | 0 | 0.9 | 0.9 | 23 | 14 | 5
O=C(COC(=O)c1cccs1)Nc1ccccc1 | -11 | 0.4 | 0.9 | 15 | 57* | 14
CN(C(=S)Nc1ccccc1F)C1(c2ccccc2Cl)CCCCC1=O (configuration not stated) | -7 | 0.2 | 1 | -7 | 82* | 3
CCn1c(SCC(=O)NCc2ccco2)nc2cccnc21 | -4 | 0.9 | 1.3 | -11 | 7 | -31
c1ccc(C2(c3ccccc3)OCC(Cn3cncn3)O2)cc1 (configuration not stated) | -6 | 0.3 | 0.5 | -9 | 66* | 52*
O=C(c1cccs1)N1CCN(CCCc2ccccc2)CC1 | -10 | 0.7 | 0.7 | 10 | 26 | 27
Cn1c(=O)c2c(nc(N3CCC(C(N)=O)CC3)n2CCSc2nc3ccccc3s2)n(C)c1=O | -4 | nt | nt | nt | nt | nt
CC(C)(C)c1cc(NC(=O)COC(=O)C2CC2)n(-c2ccccc2)n1 | -4 | 0.4 | 0.8 | 6 | 56* | 23
CC(=O)N(CC(=O)O)c1ccccc1C(=O)O | -8 | 1.1 | 1.1 | 25 | -6 | -6
CCOC(=O)CNC(=O)CSc1nc2cccnc2n1C1CCCCC1 | 0 | 0.8 | 1 | 4 | 16 | 2
CCN(CC)CCCN1C(=O)C(O)=C(C(=O)c2ccco2)C1c1cc(OC)ccc1OC (configuration not stated) | nt | 1.2 | 1.2 | nt | -24 | -16
C/C(Cl)=C\CNC(C)c1ccccc1 (configuration not stated) | -15 | 0.5 | 0.9 | -31 | 55* | 6
CNC(=O)c1ccc(-c2sc3nc(N4CCOCC4)c4c(c3c2N)CC(C)(C)OC4)o1 | -14 | 0.9 | 0.5 | -11 | 5 | 52*
Cc1cc(NC(=O)c2noc3c2CCCC3)no1 | nt | 1.1 | 1.1 | nt | -10 | -12
COc1cccc(C2CC(c3cccs3)=NN2C(=O)CSC2=NN3CCCC(=O)N=C3S2)c1OC (configuration not stated) | 2 | 0.2 | 0.2 | -12 | 76* | 83*
CN(C)c1ccc(C2OC(=O)C(C)(C)C(=O)C2(C)C)cc1 (configuration not stated) | -9 | 0.9 | 1 | -22 | 14 | 1
Nc1nc(SCC(=O)Nc2ccccc2Sc2ccccc2)n[nH]1 | -3 | 0 | 0.5 | -21 | 99* | 51*
COc1ccc(C(=O)Nc2cccc(-c3cnc4ccccc4n3)c2)cc1 | -23 | nt | nt | 8 | nt | nt
COc1cc(C(C#N)N2N=C(c3ccccc3)CC2c2ccccc2)ccc1O (configuration not stated) | -12 | 0.7 | 0.4 | 8 | 33 | 58*
Cn1nnnc1P(=O)(c1ccccc1)c1ccccc1 | -12 | 1.1 | 1 | 3 | -14 | 0
Cc1ccc(-c2noc(CNc3ccccc3)n2)cc1 | -5 | nt | nt | -14 | nt | nt
COc1ccc(C2C(C(=O)N3CCCCC3)CC(=O)N2c2ccc(OC)cc2)cc1 (configuration not stated) | -12 | 1 | 1.4 | 10 | 1 | -44
